{"source": "PubChem BioAssay (NCATS)", "key": {"[1]": {"assay": "Cytometric Cell-Based qHTS for Inhibitors of the mTORC1 Signaling Pathway in MEF (Tsc2-/-, p53-/-) Cells (AID 2660);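 further: percent of cells above a phospho-rpS6 to PI ratio cutoff in each well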", "in_short": "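Immunofluorescence qHTS of rpS6 Ser235/236 phosphorylation: MEFs (Tsc2-/-, p53-/-) treated 24 h, 37 C, in DMEM + 10% FBS. Alexa-488 signal normalized to PI count, referenced to rapamycin (7.5 nM) and DMSO; PI cell number recorded for viability.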"}, "[2]": {"assay": "High Content Imaging Cell-Based qHTS for Inhibitors of the mTORC1 Signaling Pathway in MEF (Tsc2-/-, p53-/-) Cells (AID 2666)", "conditions": "at 38.3 µM (top of the series)", "in_short": "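Read-out: % positive cells per well, with thresholds from highest- and lowest-signal wells, based on phospho-rpS6 (Ser235/236) intensity normalized to Hoechst nuclear stain. Cells: Tsc2-/-, p53-/- MEFs carrying empty vector; compound 24 hrs, 37 degree Celsius.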"}, "[3]": {"assay": "High Content Imaging Cell-Based qHTS for Inhibitors of the mTORC1 Signaling Pathway in MEF Cells (AID 2667)", "in_short": "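MEF (Tsc2-/-, p53-/-, WT Tsc2 re-expressed); cpd 24 h, 37 °C; PFA fix; Alexa-488 anti-p-rpS6 Ser235/236, PI, Hoechst; IN Cell imaging; Hoechst/Alexa-488 intensity ratio; % active cells, thresholds set from rapamycin and DMSO wells.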"}, "[4]": {"assay": "Cytometry Cell-Based qHTS for Inhibitors of the mTORC1 Signaling Pathway in MEF cells (AID 2668)", "in_short": "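Read-out: phospho-rpS6 Ser235/236 immunofluorescence normalized to propidium iodide intensity, scored as % active cells against a rapamycin (7.5 nM) threshold. Cells: Tsc2-/-, p53-/- MEFs stably expressing WT Tsc2, compound-treated 24 hrs at 37 degree Celsius.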"}, "[5]": {"target": "Ubiquitin carboxyl-terminal hydrolase 2 (Homo sapiens) (UniProt O75604)", "sequence (O75604 whole entry, looked up)": "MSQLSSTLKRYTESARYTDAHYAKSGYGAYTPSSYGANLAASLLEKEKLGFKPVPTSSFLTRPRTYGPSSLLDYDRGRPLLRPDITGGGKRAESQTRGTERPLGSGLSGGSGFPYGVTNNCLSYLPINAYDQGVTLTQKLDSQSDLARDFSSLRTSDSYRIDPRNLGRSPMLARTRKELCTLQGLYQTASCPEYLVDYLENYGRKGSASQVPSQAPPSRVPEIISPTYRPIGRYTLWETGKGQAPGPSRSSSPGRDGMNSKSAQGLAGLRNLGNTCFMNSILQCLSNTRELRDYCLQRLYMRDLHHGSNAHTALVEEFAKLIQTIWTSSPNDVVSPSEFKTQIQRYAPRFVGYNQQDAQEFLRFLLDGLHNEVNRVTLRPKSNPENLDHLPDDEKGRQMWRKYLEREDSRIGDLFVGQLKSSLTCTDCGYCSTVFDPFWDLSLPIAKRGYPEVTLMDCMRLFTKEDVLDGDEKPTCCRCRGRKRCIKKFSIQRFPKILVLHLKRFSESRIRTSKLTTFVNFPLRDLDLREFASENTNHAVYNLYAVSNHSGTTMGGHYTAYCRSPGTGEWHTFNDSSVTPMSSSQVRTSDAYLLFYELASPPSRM", "assay": "qHTS Validation Assay for Inhibitors of Ubiquitin-specific Protease USP2a Using CHOP2 as the Reporter (AID 463106)", "in_short": "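USP2 core (10nM final) was preincubated with compound for 30min at RT in 20mM Tris-HCl pH 8.0, 2mM CaCl2, 2mM beta-mercaptoethanol, 0.05% CHAPS. Ub-CHOP2 and reporter substrate (25nM each) were added, and fluorescence (Ex 485/Em 531nm) was read after 60min.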"}, "[6]": {"target": "DNA polymerase III PolC-type (Bacillus subtilis (strain 168)) (UniProt P13267)", "sequence (P13267 whole entry, looked up)": "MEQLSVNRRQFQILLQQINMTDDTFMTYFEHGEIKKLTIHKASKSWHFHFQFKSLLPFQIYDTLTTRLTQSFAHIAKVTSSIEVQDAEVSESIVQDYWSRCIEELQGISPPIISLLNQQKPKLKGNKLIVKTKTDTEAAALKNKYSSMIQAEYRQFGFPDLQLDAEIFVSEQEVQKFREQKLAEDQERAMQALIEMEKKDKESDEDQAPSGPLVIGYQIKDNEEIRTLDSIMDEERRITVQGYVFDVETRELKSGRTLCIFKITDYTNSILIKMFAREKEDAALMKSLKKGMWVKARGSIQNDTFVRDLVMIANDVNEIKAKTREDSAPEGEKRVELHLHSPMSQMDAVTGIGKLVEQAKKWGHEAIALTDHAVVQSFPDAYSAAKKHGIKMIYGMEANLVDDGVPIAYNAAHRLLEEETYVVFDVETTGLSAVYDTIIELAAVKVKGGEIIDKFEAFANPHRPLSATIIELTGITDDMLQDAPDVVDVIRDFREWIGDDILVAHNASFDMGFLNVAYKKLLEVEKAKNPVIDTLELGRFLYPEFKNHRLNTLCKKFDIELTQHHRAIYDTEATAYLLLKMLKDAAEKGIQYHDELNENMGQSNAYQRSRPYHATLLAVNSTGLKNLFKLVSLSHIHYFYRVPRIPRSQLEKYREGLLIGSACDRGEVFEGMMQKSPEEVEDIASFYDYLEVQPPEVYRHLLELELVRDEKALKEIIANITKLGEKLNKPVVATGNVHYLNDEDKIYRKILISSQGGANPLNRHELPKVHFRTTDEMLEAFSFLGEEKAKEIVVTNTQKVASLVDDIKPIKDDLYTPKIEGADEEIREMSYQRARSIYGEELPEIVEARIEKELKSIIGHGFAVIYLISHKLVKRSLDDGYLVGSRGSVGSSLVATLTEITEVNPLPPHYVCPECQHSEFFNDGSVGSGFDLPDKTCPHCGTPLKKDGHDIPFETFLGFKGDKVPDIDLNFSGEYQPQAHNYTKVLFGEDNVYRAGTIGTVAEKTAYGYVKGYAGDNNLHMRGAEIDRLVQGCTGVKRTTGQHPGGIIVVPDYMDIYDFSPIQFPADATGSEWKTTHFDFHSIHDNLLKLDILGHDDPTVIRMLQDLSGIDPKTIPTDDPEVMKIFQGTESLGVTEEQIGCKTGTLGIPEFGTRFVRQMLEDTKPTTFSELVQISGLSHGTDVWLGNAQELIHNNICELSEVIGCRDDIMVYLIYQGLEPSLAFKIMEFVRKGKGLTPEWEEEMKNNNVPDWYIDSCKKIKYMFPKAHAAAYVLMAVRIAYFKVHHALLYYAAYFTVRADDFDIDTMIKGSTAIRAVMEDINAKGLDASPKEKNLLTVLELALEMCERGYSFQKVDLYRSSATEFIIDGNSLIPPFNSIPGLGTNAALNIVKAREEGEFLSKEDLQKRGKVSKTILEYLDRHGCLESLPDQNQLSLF", "assay": "qHTS Validation Assay for the Inhibitors of DNA Replication in Gram-Positive Bacteria (AID 485295);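 further: reconstituted holoenzyme with PolC plus beta clamp SSB and primase; PicoGreen fluorescence of double-stranded DNA made on primed circular M13 template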", "in_short": "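PicoGreen fluorescence (ex 480–485/em 535–540 nm) reports dsDNA synthesized on ssM13Gori template with dNTPs/NTPs. Enzyme: holoenzyme rebuilt from purified PolC, beta subunit, SSB and primase. Compound preincubated before substrate addition; RT throughout.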"}, "[7]": {"target": "Tumor susceptibility gene 101 protein (Homo sapiens) (UniProt Q99816)", "sequence (Q99816 whole entry, looked up, the tested form may be a part)": "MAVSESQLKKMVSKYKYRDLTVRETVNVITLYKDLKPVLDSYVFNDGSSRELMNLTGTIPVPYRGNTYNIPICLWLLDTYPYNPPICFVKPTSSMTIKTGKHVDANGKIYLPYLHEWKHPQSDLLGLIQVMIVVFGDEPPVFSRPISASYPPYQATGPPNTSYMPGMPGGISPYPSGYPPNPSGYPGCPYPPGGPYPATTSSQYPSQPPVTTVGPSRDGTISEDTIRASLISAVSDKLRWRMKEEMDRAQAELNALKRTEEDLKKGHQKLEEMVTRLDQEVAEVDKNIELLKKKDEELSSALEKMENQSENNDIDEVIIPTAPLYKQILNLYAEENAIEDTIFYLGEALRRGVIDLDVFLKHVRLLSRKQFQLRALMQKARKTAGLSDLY", "assay": "qHTS Validation Assay for Iinhibitors of HIV-1 Budding by Blocking the Interaction of PTAP/TSG101 (AID 485342; calls by dose curve)", "in_short": "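FP read-out: FITC-PTAP peptide, 50 nM final, binding Tsg101 binding domain, 10 uM final; 20 min r.t.; 10 mM HEPES pH 7.5, 0.15 M NaCl, 0.01% Tween 20, 3 mM EDTA, 0.1 mM TCEP.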"}, "[8]": {"target": "Beta-2 adrenergic receptor (Homo sapiens) (UniProt P07550)", "assay": "qHTS validation assay of beta-arrestin-biased ligands of beta2-adrenergic receptor (AID 485366)", "in_short": "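Arrestin-recruitment (Tango) reporter: ligand-bound beta2-AR recruits beta-arrestin, releasing tTA, which upregulates luciferase. Titrations of up to 46 microM incubated 18 hr at 37 degrees C before luminescent readout.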"}, "[9]": {"target": "Chromobox protein homolog 1 (Homo sapiens) (UniProt P83916)", "assay": "qHTS Validation Assay for Inhibitors of HP1-beta Chromodomain Interactions with Methylated Histone Tails (AID 488953); further: potency means the concentration at half of the fitted maximal effect; nearly all actives have a fitted effect of over 50% in size", "in_short": "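Measured as loss of AlphaScreen luminescence from streptavidin donor and nickel acceptor beads (10 ug/mL final) bridging HP1-beta and biotin-H3(1-18)K9me3, each 50 nM. Compounds met the preassembled complex for 30 min at RT.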"}, "[10]": {"target": "D(1A) dopamine receptor (Homo sapiens) (UniProt P21728)", "sequence (P21728 whole entry, looked up)": "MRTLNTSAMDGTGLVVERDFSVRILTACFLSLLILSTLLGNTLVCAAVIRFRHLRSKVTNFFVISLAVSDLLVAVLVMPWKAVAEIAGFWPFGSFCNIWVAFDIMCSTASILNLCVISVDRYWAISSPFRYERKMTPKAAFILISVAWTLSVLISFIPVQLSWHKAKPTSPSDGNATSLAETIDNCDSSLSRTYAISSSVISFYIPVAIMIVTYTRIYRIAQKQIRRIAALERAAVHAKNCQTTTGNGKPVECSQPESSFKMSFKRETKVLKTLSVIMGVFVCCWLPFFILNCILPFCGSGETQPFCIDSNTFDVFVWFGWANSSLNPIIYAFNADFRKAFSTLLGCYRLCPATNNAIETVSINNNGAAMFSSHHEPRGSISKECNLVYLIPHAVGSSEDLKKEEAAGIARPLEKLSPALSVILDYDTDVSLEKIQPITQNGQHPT", "assay": "HTS Assay for Allosteric Agonists of the Human D1 Dopamine Receptor: Primary Screen for Agonists (AID 488981)", "in_short": "(§1)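 Tetracycline-induced HEK293 T-REx cells force-coupled to calcium signalling were incubated overnight at 30 C and dye-loaded at room temperature. Calcium flux over 180 s after compound addition flagged agonists; a further 180 s read after EC20 dopamine flagged potentiators.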"}, "[11]": {"target": "D(1A) dopamine receptor (Homo sapiens) (UniProt P21728)", "assay": "HTS Assay for Allosteric Agonists of the Human D1 Dopamine Receptor: Primary Screen for Potentiators (AID 488982)", "in_short": "as §1"}, "[12]": {"assay": "Validation screen for small molecules that induce genotoxicity in human embryonic kidney (HEK293T) cells expressing luciferase-tagged ELG1 (AID 493106)", "in_short": "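Reporter-gene quantitative HTS in HEK293T cells carrying luciferase-tagged ELG1, whose level climbs under genotoxic stress. Compound exposure lasts 16 hr at 37 °C before luciferase detection.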"}, "[13]": {"assay": "qHTS for Inhibitors of Cell Surface uPA Generation: Validation Assay (AID 493164)", "in_short": "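RAW 264.7, 4000 cells/well, o/n plating; cpd 7-pt 1:5 dilution 2.45 nM–38.3 uM final; 18 h, 37 C/5% CO2; ATP-Lite, 5 s luminescence exposure.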"}, "[14]": {"target": "Phosphoglycerate kinase, glycosomal (Trypanosoma brucei brucei) (UniProt P07378)", "sequence (P07378 whole entry, looked up)": "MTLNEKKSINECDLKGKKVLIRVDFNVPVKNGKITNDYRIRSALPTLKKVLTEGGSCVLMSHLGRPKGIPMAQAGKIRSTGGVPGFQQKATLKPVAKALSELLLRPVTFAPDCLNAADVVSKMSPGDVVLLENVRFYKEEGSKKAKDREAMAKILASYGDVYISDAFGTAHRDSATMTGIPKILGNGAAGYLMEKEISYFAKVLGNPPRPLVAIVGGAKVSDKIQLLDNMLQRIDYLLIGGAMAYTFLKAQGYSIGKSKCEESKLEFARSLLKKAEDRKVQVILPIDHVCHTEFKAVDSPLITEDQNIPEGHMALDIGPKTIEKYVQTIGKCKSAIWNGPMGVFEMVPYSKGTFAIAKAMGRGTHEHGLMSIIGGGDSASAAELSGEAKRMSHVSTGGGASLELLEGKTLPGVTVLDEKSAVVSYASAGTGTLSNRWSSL", "assay": "qHTS Validation Assay to Find Inhibitors of Phosphoglycerate Kinase (AID 504547)", "in_short": "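Substrate/PGK mix plus compound; reaction started with GAPDH (100nM final) to form 1,3-BPG; 60 min RT; Kinase-Glo Plus 10 min; luminescence. TEA 100mM pH 7.6, MgCl2 5mM, Tween-20 0.01%.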"}, "[15]": {"target": "phosphoglycerate mutase (Leishmania major) (UniProt Q4Q090)", "sequence (Q4Q090 1-553)": "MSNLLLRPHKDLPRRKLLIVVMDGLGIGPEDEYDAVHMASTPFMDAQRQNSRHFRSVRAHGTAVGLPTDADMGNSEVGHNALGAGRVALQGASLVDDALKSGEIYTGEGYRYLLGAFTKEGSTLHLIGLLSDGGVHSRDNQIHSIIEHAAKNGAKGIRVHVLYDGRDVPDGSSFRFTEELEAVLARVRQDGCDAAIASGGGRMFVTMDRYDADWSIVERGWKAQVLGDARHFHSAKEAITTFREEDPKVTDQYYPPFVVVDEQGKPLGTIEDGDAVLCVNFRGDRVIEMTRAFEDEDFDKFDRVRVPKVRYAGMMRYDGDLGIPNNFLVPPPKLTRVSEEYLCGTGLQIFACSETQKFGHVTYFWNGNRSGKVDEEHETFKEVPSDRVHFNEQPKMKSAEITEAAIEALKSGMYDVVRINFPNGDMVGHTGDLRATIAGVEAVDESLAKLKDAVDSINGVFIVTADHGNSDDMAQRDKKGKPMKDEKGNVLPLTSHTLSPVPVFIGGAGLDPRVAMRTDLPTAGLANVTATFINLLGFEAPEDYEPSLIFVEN", "assay": "qHTS Validation Assay to Find Inhibitors of Phosphoglycerate Mutase (AID 504548)", "in_short": "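L. major PGAM (1.25nM final) was added to substrate buffer and pinned compound, incubated 45 minutes at room temperature, then Kinase-GloPlus added; luminescence read after 10 minutes. Buffer: 100 mM TEA pH 7.6, 5 mM MgCl2, 0.01% Tween-20.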"}, "[16]": {"assay": "qHTS for Inhibitors of ATXN expression: Validation (AID 588378)", "in_short": "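Cells: HEK293-ATXN2-FFLuc, phenol-red free DMEM, 2 h attachment. Compound pin-transfer, 24 h, 37 degrees C, 5% CO2. CellTiter-Fluor 30 min, Ex405/Em525; Bright-Glo 5 min, luminescence 2 s exposure.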"}, "[17]": {"target": "Glutaminase kidney isoform, mitochondrial (Homo sapiens) (UniProt O94925)", "sequence (O94925 whole entry, looked up, canonical isoform)": "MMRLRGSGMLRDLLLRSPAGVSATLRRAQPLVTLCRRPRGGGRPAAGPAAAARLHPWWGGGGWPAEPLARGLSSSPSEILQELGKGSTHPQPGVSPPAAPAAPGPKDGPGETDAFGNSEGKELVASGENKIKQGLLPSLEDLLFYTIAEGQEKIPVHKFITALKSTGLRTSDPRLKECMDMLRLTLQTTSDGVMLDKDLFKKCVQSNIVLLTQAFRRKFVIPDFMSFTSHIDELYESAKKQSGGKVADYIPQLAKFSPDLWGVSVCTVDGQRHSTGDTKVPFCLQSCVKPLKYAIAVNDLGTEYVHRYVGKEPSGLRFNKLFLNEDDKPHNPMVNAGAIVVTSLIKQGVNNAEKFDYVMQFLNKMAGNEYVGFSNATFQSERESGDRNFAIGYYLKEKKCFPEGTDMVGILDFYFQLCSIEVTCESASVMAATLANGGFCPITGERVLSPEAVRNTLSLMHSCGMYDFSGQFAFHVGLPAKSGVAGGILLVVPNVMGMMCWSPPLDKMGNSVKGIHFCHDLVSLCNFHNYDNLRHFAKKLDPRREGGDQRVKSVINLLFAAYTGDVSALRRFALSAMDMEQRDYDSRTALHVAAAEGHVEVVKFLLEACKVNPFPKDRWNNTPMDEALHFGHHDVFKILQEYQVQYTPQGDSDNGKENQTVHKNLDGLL", "assay": "qHTS for Inhibitors of Glutaminase (GLS): LOPAC Validation (AID 624146)", "in_short": "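hKGA in 45 mM KH2PO4 pH 8.2, 0.02% Tween-20 with pin-transferred compounds; 1 mM L-glutamine (stock) plus glutamate oxidase/HRP/Amplex Red coupling added. Fluorescence read initially and after 30 min at RT.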"}, "[18]": {"assay": "qHTS of Trypanosoma Brucei Inhibitors: LOPAC Validation (AID 624147)", "in_short": "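Quantitative HTS: titrated library compounds versus trypanosomal pyruvate kinase in TEA buffer (pH 7.2) containing KCl, MgCl2, BSA and Tween-20. Reactions were initiated with ADP, 130 uM final. Kinase-Glo Plus luminescence was read after 45 min at RT.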"}, "[19]": {"target": "Glucagon-like peptide 1 receptor (Homo sapiens) (UniProt P43220)", "assay": "qHTS of GLP-1 Receptor Agonists: LOPAC Validation (AID 624148)", "in_short": "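HEK293 cells stably co-expressing a cAMP-responsive luciferase reporter and a hypersensitive GLP-1R were plated 12 h at 37 °C and exposed to compounds for 4-6 hr at 37 °C, 5% CO2. Luminescence was read 12 min after adding detection reagent.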"}, "[20]": {"assay": "qHTS of Nrf2 Activators: LOPAC Validation (AID 624149)", "in_short": "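ARE reporter activation measured in AREc32 firefly luciferase cells after 24 hr compound exposure; Steady-Glo luminescence.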"}, "[21]": {"assay": "HTS Assay for Allosteric Antagonists of the Human D2 Dopamine Receptor: Hit Validation in HTRF (AID 624455)", "in_short": "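Signal from an HTRF read-out in D1-expressing stable cells gave hit activity as inhibition of the D1 response.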"}, "[22]": {"target": "Arylsulfatase A (Homo sapiens) (UniProt P15289)", "sequence (P15289 whole entry, looked up)": "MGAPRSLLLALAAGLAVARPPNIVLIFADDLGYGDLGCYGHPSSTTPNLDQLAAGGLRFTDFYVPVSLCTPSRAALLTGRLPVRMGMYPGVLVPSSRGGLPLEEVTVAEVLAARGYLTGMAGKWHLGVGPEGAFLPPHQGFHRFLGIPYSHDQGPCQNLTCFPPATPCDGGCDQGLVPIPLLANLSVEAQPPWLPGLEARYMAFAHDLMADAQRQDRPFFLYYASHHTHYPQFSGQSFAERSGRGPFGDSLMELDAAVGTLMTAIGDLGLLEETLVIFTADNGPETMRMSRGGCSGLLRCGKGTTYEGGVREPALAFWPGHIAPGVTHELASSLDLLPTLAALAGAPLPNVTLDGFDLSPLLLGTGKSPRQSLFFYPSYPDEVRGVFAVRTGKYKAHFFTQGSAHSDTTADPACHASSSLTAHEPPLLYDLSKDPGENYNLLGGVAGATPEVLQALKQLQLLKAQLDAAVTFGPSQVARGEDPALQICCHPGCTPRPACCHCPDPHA", "assay": "qHTS screen for enhancers of Arylsulfatase A (ASA1): LOPAC Validation Assay (AID 720538)", "in_short": "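Read-out: fluorescence at Ex=525/Em=598 nm after 1N NaOH final stop. Patient fibroblasts carrying ASA-I179S had 48h compound exposure, then 14h room-temperature pNCS hydrolysis (0.5mM final) in lysis buffer. Signal increase = enhanced activity.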"}, "[23]": {"assay": "qHTS for compounds that reverse cellular toxicity of Amyloid beta (A-beta) peptide in yeast: LOPAC Validation Assay (AID 720559)", "in_short": "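OD600 growth readout after 48 hr at 30 C; A-beta-toxic yeast plus pinned compounds in medium. Normalization: DMSO = negative, equimolar FeCl3 + clioquinol = positive.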"}, "[24]": {"assay": "qHTS for Activators of Parkin Expression: LOPAC Validation Assay (NLuc Reporter) (AID 720572)", "in_short": "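Neuronal line stably carrying a FLuc/NLuc coincidence reporter under the Parkin promoter, seeded 24 h, then dosed in 7-point series for 24 h at 37 C. NLuc luminescence read after FLuc; normalized to DMSO and positive control (100%).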"}, "[25]": {"assay": "qHTS for Activators of Parkin Expression: LOPAC Validation Assay (FLuc Reporter) (AID 720573)", "in_short": "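FLuc luminescence read-out from a neuronal line expressing a Parkin-promoter-driven coincidence reporter. Cells treated 24 h at 37 C, 5% CO2 with compounds at 7 concentrations; signal increase normalized to DMSO and positive control.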"}}, "note": "Results filed as inconclusive are left out. A call without a number means that no potency is given here. Calls of active or inactive are those of the source. Unless noted, the call rests on the fitted dose curve; in most records, active means well fitted curve in the direction sought with a large enough effect; inconclusive means small, poorly fitted or top-dose-only effect, or another doubt; inactive means no such curve, though single readings can be large; an effect the other way counts as inactive or inconclusive."}
{"smiles": "CCc1ccc(/C=C2/SC(=S)NC2=O)cc1", "values": [{"measurement": "outcome", "setting": "[1]", "value": "inactive"}, {"measurement": "outcome", "setting": "[2]", "value": "inactive"}, {"measurement": "Potency", "setting": "[3]", "value": "inactive"}, {"measurement": "Potency", "setting": "[4]", "value": "inactive"}, {"measurement": "Potency", "setting": "[5]", "value": "inactive"}, {"measurement": "Potency", "setting": "[6]", "value": "inactive"}, {"measurement": "outcome", "setting": "[7]", "value": "inactive"}, {"measurement": "outcome", "setting": "[8]", "value": "inactive"}, {"measurement": "Potency", "setting": "[9]", "value": "12.6 µM (active)"}, {"measurement": "outcome", "setting": "[10]", "value": "inactive"}, {"measurement": "outcome", "setting": "[11]", "value": "inactive"}, {"measurement": "Potency", "setting": "[12]", "value": "inactive"}, {"measurement": "outcome", "setting": "[13]", "value": "inactive"}, {"measurement": "Potency", "setting": "[14]", "value": "inactive"}, {"measurement": "outcome", "setting": "[15]", "value": "inactive"}, {"measurement": "Potency", "setting": "[16]", "value": "inactive"}, {"measurement": "Potency", "setting": "[17]", "value": "inactive"}, {"measurement": "outcome", "setting": "[18]", "value": "inactive"}, {"measurement": "outcome", "setting": "[19]", "value": "inactive"}, {"measurement": "outcome", "setting": "[20]", "value": "inactive"}, {"measurement": "outcome", "setting": "[21]", "value": "inactive"}, {"measurement": "Potency", "setting": "[22]", "value": "15.1 µM (active)"}, {"measurement": "outcome", "setting": "[23]", "value": "inactive"}, {"measurement": "outcome", "setting": "[24]", "value": "inactive"}, {"measurement": "Potency", "setting": "[25]", "value": "inactive"}]}
